Screening data (PubChem)
A selection: hits, their analogues and other compounds. The true share with any hit is near 2.9%.
Pol kappa inh = blocks human DNA polymerase kappa activity; purified Pol kappa, fluorescent DNA synthesis assay, 10 min; actives 0.53% (n = 400,000); Potency, µM (highest dose often 107 µM), actives largely listed as inhibitors; Q9UBT6
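Pol kappa 10 nM + cpd, 15 min RT; start w/ substrate 50 nM final; fluorescence kinetic read, 0 and 10 min. Neg ctrl: buffer, no enzyme.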
POLH inh = inhibitors of human DNA polymerase eta. actives 1.2% (n = 390,000). Q9Y253. Potency, µM (titrated, usually from 114 µM), most hits filed as inhibitors. recombinant Pol eta, fluorescent DNA replication assay
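Pol eta (10 nM) was preincubated with compounds for 15 min at room temperature, after which fluorescent replication substrate (50 nM final) was added to start the reaction. Fluorescence was read kinetically at 0 and 10 min.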
POLB inh = blocks human DNA polymerase beta activity; Pol beta primer extension/strand displacement, fluorescence kinetic; Potency, µM (top dose mostly 114 µM), hits mostly inhibitors; actives 1.3% (n = 340,000)
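Curves were derived by four-parameter Hill fits of normalized qHTS data. The kinetic fluorescent primer-extension read was taken at 0 and 10 min after 50 nM substrate, following a 15 min room-temperature preincubation of 10 nM enzyme with compounds.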
POLI inh = DNA polymerase iota (human) inhibition | Pol iota fluorescent replication assay, 10 min | Potency, µM (series often up to 115 µM), usual class: inhibitors | actives 1% (n = 390,000) | AID 588590
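Pol iota at 10 nM preincubated 15 min with compounds at room temperature; reaction started with fluorescent substrate, 50 nM final. Fluorescence read kinetically at 0 and 10 min; buffer-only wells as negative control.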
PI5P4Ka inh = inhibitors of human PI5P4K alpha | P48426 | AID 652105 | max response, % | actives 1.2% (n = 330,000) | PI5P4Kalpha enzyme, ADP-Glo luminescence, 60 min; hits give low values; active means max response of -50% or lower; inconclusive means between -30% and -50%; inactive means -30% or higher; further: value at the top dose of about 77 µM
Target sequence (P48426 whole entry, looked up): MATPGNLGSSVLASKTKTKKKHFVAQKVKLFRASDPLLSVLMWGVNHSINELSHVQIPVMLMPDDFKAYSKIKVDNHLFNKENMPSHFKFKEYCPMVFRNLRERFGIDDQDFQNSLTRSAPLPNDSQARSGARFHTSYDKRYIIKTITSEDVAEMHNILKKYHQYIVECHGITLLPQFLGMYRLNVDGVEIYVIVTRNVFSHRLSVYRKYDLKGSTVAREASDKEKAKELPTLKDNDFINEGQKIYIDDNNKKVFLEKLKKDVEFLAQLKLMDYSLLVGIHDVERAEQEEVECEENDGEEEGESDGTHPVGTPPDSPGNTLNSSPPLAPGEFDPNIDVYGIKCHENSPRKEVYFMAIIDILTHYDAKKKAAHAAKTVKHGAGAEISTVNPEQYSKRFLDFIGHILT
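Enzyme plus substrate dispensed, test compounds pinned in, then ATP (5 microM final) added. After 60 min at RT, ADP-Glo reagent 1 for 45 min and reagent 2 for 30 min preceded luminescence imaging.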
12-LOX inh = ALOX12 (human) lipoxygenase inhibition; P18054; purified 12hLO, xylenol orange hydroperoxide absorbance; Potency, µM (titrated, usually from 108 µM), actives largely listed as inhibitors; actives 1.1% (n = 580,000)
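Hydroperoxide product was detected by ferrous iron/xylenol orange as the 573 to 405 nm absorbance ratio. Arachidonic acid at 40 uM (final) was turned over for 30 min at room temperature by 150 nM human 12hLO, pH 7.0 Hepes buffer, after 15 min compound preincubation.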
Hits are given with their value; . = inactive; ? = inconclusive; / = no result shown; [ ] = another dose, or the depositor's remark. Unless noted, the call rests on the fitted dose curve; in most records, active means well fitted inhibition curve with a large enough effect; inconclusive means small, poorly fitted or top-dose-only effect, or another doubt; inactive means no such curve, though single readings can be large or run the other way.

SMILES	Pol kappa inh	POLH inh	POLB inh	POLI inh	PI5P4Ka inh	12-LOX inh
C[S+](=O)([O-])N1Cc2ccccc2CC2(CCCCN2CC2CCNCC2)C1 (configuration not stated)	/	/	/	/	/	.[6.33 µM]
O=C(CC1N=C2c3ccccc3N=C(SCc3ccc(Cl)cc3)N2C1=O)NCc1ccco1 (configuration not stated)	?	79µM	?	?	?	/
CCc1c(C(=O)NC2CCN(C(C)C)CC2)csc1C	/	/	/	/	/	.
CCOc1ccc(NC(=O)CN(C)S(=O)(=O)c2ccc(-c3ccc(=O)[nH]n3)s2)cc1	89.1µM	39.8µM	31.6µM	?	.	.
CCNc1ccccc(C(=O)/C=C/c2ccc3c(c2)OCO3)c1=O	25µM	10µM	56µM	?	-56	?
N#Cc1cccc(/C=C2\CSc3ccccc3C2=O)c1	/	/	/	/	/	40µM
O=C(CCn1nnc2ccccc21)Nc1nnc(COc2ccccc2F)s1	.	.	.	.	.	.
CC(=O)Nc1cccc(NC(=O)CSc2ncc(-c3ccccc3)[nH]2)c1	.	.	14µM	?	.	.
COc1ccc2c(c1)Cc1sc(NC(=O)c3cccc(Cl)c3)nc1-2	.	.	.	10µM	/	.
CC(C)c1ccc(OCc2ccc(C(=O)N(C)C)o2)cc1	.	.	.	.	.	.
COCCNC(=O)c1cc(-c2ccc3c(c2)OCCO3)nc2ccccc12	/	/	/	/	/	.
CC(/C=C1\SC(=S)N(NC(=O)c2ccc(C)cc2)C1=O)=C\c1ccccc1	.	.	.	.	.	/
Cc1cc(C(=O)CSc2nc3ccc(Cl)cc3[nH]2)c(C)n1Cc1ccco1	?	.	/	22.4µM	.	?
CC1=C(C(=O)OCc2ccccc2)C(c2ccc(C(C)(C)C)cc2)NC(=O)N1CCCCCC(=O)O (configuration not stated)	.	.	.	?	.	25µM
COc1ccc2oc(=O)c(-c3ccccc3)c(C)c2c1	/	/	/	/	/	.
COc1ccc2c(CNc3ccc(C)cc3C)cc(=O)oc2c1	/	/	/	/	/	.
Cc1ccccc1CSCCNC(=O)CN(c1ccccc1)S(=O)(=O)N(C)C	.	.	.	.	/	.
COc1ccc2c(c1)oc(=O)c1c3ccccc3[nH]c21	.	.	22µM	.	.	.
COc1ccc2nc(/C=C/c3ccc(OC)c(OC)c3OC)sc2c1	/	/	/	/	/	.
CCN(CC)c1ccc(/C=C/c2ccncc2)cc1	.	/	/	79.4µM	/	/
COc1ccc(C(C)=O)cc1CN(C)CC(=O)Nc1cccc(F)c1	/	/	/	/	/	.
O=C(NC1CCC1)c1ccc2c(c1)C1(CCN(CC3CC3)C1)CN2Cc1ccccc1 (configuration not stated)	/	/	/	/	/	.
CC(C)Nc1nc(C(=O)Nc2nccs2)cs1	/	/	/	/	/	.
Cc1ccc(/C=C2\C(=N)N3N=C(CC(=O)N4CCOCC4)SC3=NC2=O)o1	?	28.2µM	?	?	.	?
Cc1cccc(CNc2nc(-c3ccc4c(c3)OCO4)nc3ccccc23)c1	.	/	/	/	/	39.8µM
SMILES	Pol kappa inh	POLH inh	POLB inh	POLI inh	PI5P4Ka inh	12-LOX inh
COc1cc(N)c2ncccc2c1Br	.	.	/	32µM	.	.
C=CCn1c(SCc2ccc(Br)cc2F)nc2cc(C(=O)O)ccc2c1=O	.	.	.	?	-61	?
COC(=O)/C=C1\S/C(=N\N=C\CC(=O)OC)NC1=O	40µM	?	.	18µM	.	?
COc1ccc2c(CN3CCC(CO)CC3)cc(=O)oc2c1	/	/	/	/	/	.
COc1ccc(C(=O)Nc2cccc(OC(=O)c3ccc(C)c(C)c3)c2)cc1	.	.	.	.	.	.
CNc1nc(-c2ccc(NC(C)=O)cc2F)cs1	/	/	/	/	/	31.6µM
COc1cc(OC)cc(C(=O)/C(=C\c2ccncc2)c2nc3ccccc3o2)c1	/	/	/	/	/	28µM
CCCCCCCC#Cc1ccccc1/C=N/S(=O)c1ccc(C)cc1 (configuration not stated)	.	.	.	.	-100	/
NC(=S)N/N=C/c1coc2ccc(Br)cc2c1=O	.	.	.	.	.	.
CC1=NN2C(=N)/C(=C\c3cc(C)n(-c4ccccc4)c3C)C(=O)N=C2S1	.	.	.	.	.	.
COc1ccc(-c2nc3n(n2)C(=O)CC(c2ccco2)S3)cc1 (configuration not stated)	?	?	22µM	?	/	/
CN(C)S(=O)(=O)N(CC(=O)NCCSc1ccccc1)c1ccccc1	.	.	.	.	/	.
N#C/C(=C\c1cccc(Oc2ccccc2)c1)C(=O)N1CCOCC1	.	.	.	.	.	.
O=C(O)c1ccc2c(c1)C(=O)N(Cc1ccco1)C2=O	.	?	.	?	-69	.
COc1ccccc1CNC(=O)CCNS(=O)(=O)c1ccc2[nH]c(=O)oc2c1	.	79µM	?	.	.	.
